Laboratory results as given in the OligoGym collection.

Biological target: CYP2E1
Experiment: pooled miR-30 sensor sort-seq; sequence = guide strand
Conditions: shRNA
Further: reference of the scale not given here.

| Sequence | sensor-assay potency score (higher = more potent) |
| --- | --- |
| TTATTAAAAATGATTCCCCTGT | 0.074 |
| TACAGCGTGAACACCGGCCCGA | -0.641 |
| TGTCATACAAAACAGAGTCCAG | -0.481 |
| TTGGGGATGAGGTATCCTCTGA | -0.671 |
| TGTCCTTCCAGGTAGGTCCATT | -0.826 |
| TAAACAAATACATCAGCCTTAG | -0.917 |
| TAGAAACTTCTCATCATTGTAG | 1.11 |
| TTGATGGTGCTCCTTCACCCTT | -1.19 |
| ATATTCTTCAATTCCAACTGGA | 0.347 |
| TTGAAATAGTCACTGTACTTGA | -0.183 |
| TTTTTTATGACTTTTCTGTGGC | 0.343 |
| ATCATTGTAGTCAAAATGCTTG | -1.07 |
| AAGTAGTGTAGAAAGCTGGGAA | 0.682 |
| TTGGTTGTCATACAAAACAGAG | -1.2 |
| ATAGTCACTGTACTTGAACTTT | -0.806 |
| TTAAACAAATACATCAGCCTTA | 0.593 |
| TAGTCACTGTACTTGAACTTTC | -0.787 |
| TTGTAGTCAAAATGCTTGCGGA | -0.87 |

Biological target: CYP4A11
Experiment: as above
Conditions: shRNA

| Sequence | sensor-assay potency score (higher = more potent) |
| --- | --- |
| AAAGGGTCAAACACCTCTGGGT | -0.324 |
| TAGCTCCTGGTCCTGTTGGAGC | -1.31 |
| TGTGCAGGTAGAGCTGAACTGC | -1.37 |
| TAGATGGTGTCATTCTGGTGAA | -0.837 |
| TTTCTGAATCCGTTGTAGCTCC | -0.368 |
| TTTGAGCAGCCACTGCCTGTGC | -0.428 |
| AACACAAGTCGTGCAATGGGGA | -1.18 |

Biological target: CYP4A22
Experiment: as above
Conditions: shRNA

| Sequence | sensor-assay potency score (higher = more potent) |
| --- | --- |
| TCCTTGTCTGACAAGATGCTCC | -1.35 |
| TTGGATCACTTGGTCTGTGTGC | -0.603 |
| TCAGTTGGATCACTTGGTCTGT | -0.279 |
| TTCTGTAGTTGAGCCTTCCTCA | 0.294 |
| TTCCTGAATCCGTTGTAGCTCC | -0.657 |
| AACACAAGTCGTGCCATGGGGA | -0.895 |
| TAGAGGATCCAGGAGATCCCAC | -1.33 |
| TTGTCTGACAAGATGCTCCCAT | 0.46 |
| TGGCCCTCAAACATGAACGTGT | -0.767 |
| TTAATGCACATGGTGGTGTAGG | -1.01 |
| TGTCTGACAAGATGCTCCCATT | -1.67 |
| TTGGGAATGTCTTCACCCGTTC | -0.893 |
| TATGCAGGTAGAGCTGAGCTGC | -1.03 |
| ATTTCAACACAAGTCGTGCCAT | -0.11 |
| TTTGGATTTCAACACAAGTCGT | -1.17 |
